Compound activity deposited in PubChem by Buhrlage Lab, Dana-Farber Cancer Institute and Novartis Institutes for BioMedical Research (Cambridge, Mass).
USP17 inh – blocks human USP17 ubiquitin-rhodamine cleavage; inhibition, % at 50 µM; 6.5% of 47,000 active; A8MUK1; purified USP17, Ub-rhodamine cleavage fluorescence, 3 h
USP10 inh – inhibitors of human USP10 deubiquitinase; purified USP10, Ub-rhodamine fluorescence, 60 min; 1.1% of 47,000 active; AID 1645856; Q14694; inhibition, % at 20 µM
USP8 block – blocks human USP8 ubiquitin-rhodamine cleavage; 4.2% of 47,000 active; inhibition, % at 20 µM; P40818; purified USP8, Ub-rhodamine cleavage fluorescence, 30 min; AID 1645853
Target sequence (P40818 whole entry, looked up): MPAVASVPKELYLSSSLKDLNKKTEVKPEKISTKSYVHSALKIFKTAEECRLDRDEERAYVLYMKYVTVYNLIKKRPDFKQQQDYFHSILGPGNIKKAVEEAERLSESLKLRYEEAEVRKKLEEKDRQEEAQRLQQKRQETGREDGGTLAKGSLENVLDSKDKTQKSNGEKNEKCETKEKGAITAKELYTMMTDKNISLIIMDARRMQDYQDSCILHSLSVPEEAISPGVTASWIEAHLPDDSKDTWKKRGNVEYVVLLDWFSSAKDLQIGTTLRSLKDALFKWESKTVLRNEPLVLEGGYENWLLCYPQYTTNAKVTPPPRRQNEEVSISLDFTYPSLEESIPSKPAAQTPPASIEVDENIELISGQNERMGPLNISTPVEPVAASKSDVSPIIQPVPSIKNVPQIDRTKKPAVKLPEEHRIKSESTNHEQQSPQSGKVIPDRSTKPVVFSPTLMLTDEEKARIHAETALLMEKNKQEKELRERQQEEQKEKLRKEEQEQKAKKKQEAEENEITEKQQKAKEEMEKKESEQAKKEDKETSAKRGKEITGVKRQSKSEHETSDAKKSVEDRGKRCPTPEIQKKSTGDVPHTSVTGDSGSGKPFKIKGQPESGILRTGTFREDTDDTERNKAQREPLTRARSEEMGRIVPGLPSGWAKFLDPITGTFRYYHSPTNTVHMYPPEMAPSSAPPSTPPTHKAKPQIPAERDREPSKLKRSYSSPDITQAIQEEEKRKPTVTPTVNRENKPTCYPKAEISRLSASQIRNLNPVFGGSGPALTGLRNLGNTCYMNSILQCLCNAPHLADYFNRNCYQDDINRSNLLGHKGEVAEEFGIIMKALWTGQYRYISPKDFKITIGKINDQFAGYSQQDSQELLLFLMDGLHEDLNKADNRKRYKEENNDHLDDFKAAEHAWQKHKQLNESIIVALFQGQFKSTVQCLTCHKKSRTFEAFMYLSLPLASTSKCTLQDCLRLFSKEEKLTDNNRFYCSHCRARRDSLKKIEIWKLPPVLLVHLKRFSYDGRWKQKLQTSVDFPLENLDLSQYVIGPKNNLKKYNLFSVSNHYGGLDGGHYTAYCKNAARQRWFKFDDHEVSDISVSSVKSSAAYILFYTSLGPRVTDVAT
USP28 inh – inhibitors of human USP28 deubiquitinase | inhibition, % at 25 µM | purified USP28, Ub-rhodamine cleavage fluorescence, 30 min | Q96RU2 | 3% of 47,000 active
USP30 inh – human USP30 deubiquitinase inhibition; Q70CQ3; purified USP30, Ub-rhodamine cleavage fluorescence; inhibition, % at 25 µM; 5.3% of 47,000 active; AID 1645860
Of the large screens only hits and unclear results are named; the others gave an inactive call. Sampled rows, rich in hits. Any-hit rate of the full collection: about 13%. Rule as the data show it: active = inhibition above about 30%; inactive = the rest.

COc1ccc(Nc2nnc(Cc3ccc(Cl)cc3)c(=O)[nH]2)cc1	USP10 inh 39, USP8 block 92
Cc1nn(-c2ccccc2)c(C)c1NC(=O)c1cnn(Cc2ccccc2)c1	USP28 inh 31
CC(C)C(=O)Nc1nc2ccc(CCC(=O)Nc3ccc(F)cc3F)cc2s1	USP30 inh 33.5
CCCCOc1ccccc1C(=O)Nc1ccc(OCC)c2ncccc12	USP8 block 44
CN(C(=O)c1ccncc1)[C@H]1CC[C@@]2(C)C[C@H](c3ccccc3)C[C@](C)(O2)[C@@H]1O	USP28 inh 81
Nc1cc(C2CCN(S(=O)(=O)c3ccc4c(c3)CCCC4)CC2)no1	USP30 inh 48
CCOc1ccccc1NC(=O)c1cc(-c2ccncc2)n[nH]1	none (no result: USP28 inh, USP30 inh)
Cc1cc(C(F)(F)F)nc(-n2cc(-c3ccccc3)nn2)n1	USP17 inh 35
Cc1cccc(NC(=O)c2cn(-c3ncccc3-c3nc(C)no3)cn2)c1	none
Cc1ccc2cc(CCNC(=O)c3ccccc3Br)c(=O)[nH]c2c1	USP17 inh 48
Cc1cccc(NC(=O)Cn2cc(C(=O)N3CCCCC3)c(=O)c3ccc(C)nc32)c1	none
Cc1sc(NC(=O)c2cccnc2)nc1-c1ccc2c(c1)NC(=O)CO2	USP8 block 31.0
CC[C@@H](C(=O)[C@@H](C)[C@@H](O)[C@H](C)CCc1ccc(C)c(O)c1C(=O)O)[C@@H]1O[C@](CC)([C@H]2CC[C@](O)(CC)[C@H](C)O2)C[C@@H]1C	USP17 inh 56, USP10 inh 60, USP30 inh 60
O=C(c1ccc(Cl)cc1)N1CCC2(CC1)OC(C(=O)N1CCCCC1)Cn1ccnc12 (stereo unspecified)	none
COc1ccc(N(C(=O)c2cccnc2)S(=O)(=O)c2cccc3cccnc23)cc1	none
NS(=O)(=O)c1cc(C(=O)OCC(=O)NC2CCCc3ccccc32)ccc1Cl (stereo unspecified)	USP17 inh 55.2, USP30 inh 31.8
COc1ccc(NC(=O)CSc2nnc(-c3ccco3)n2C)cc1OC	none
COc1ccc(-n2ccc(=O)c(-c3nc(-c4ccc(F)cc4)no3)n2)cc1	USP17 inh 31, USP8 block 85, USP30 inh 35
C/C=C/C=C/CCc1c(O)cc(CC=C(C)C)c(O)c1C=O	USP17 inh 45
O=C(NC1CCCCC1)c1cc2c(cn1)[nH]c1ccccc12	USP28 inh 59
O=C(CCc1ccc(S(=O)(=O)N2CCOCC2)cc1)Nc1ccc2c(c1)OCCO2	USP28 inh 61
O=C(c1cncs1)N1CCc2[nH]nc(Nc3ccccc3)c2C1	none
O=C(Nc1ccc(F)cc1F)NC1Cc2ccccc2C1	USP30 inh 66
CCOc1ccccc1C(=O)Nc1ccc(-c2nccs2)cc1	USP30 inh 31
CSc1nc(N2CCCC2)c2sccc2n1	USP17 inh 40.3
CCNc1cc(N2CCCC(CCC(=O)N3CCN(C(=O)OCC)CC3)C2)ncn1 (stereo unspecified)	none
O=C(NC1=NCCS1)c1cnn(Cc2ccccc2)c1	none
CCOC(=O)c1ccc(NC(=O)Cn2cnc3c(nnn3-c3cccc(Cl)c3)c2=O)cc1	USP17 inh 33
O=C(NCCc1ccc(O)cc1)c1ccc2nc(-n3cccc3)sc2c1	none
CC(=O)Nc1cccc(NC(=O)c2ccc(CSc3ccc(Cl)cc3)cc2)c1	none
COc1cccc(NC(=O)Cn2c(=O)n(CCCC(=O)NCc3ccco3)c(=O)c3ccccc32)c1	USP17 inh 44.2
Cc1cn2c3c(=O)n(C)c(=O)n(C)c3nc2n1Cc1cccc2ccccc12	USP30 inh 48
Cc1ccc(S(=O)(=O)N2CCN3C(=O)[C@@H](Cc4ccccc4)N(C)C(=O)[C@@H]3C2)cc1	USP30 inh 30.6
O=C(Nc1cccnc1)C1c2ccccc2C(=O)N(C2CCCC2)C12CCCCC2 (stereo unspecified)	USP8 block 36
Cc1c(O)c(O)c2c(c1O)COC2	USP17 inh 39
Cc1ccc(C(=O)c2c(-c3ccccc3)cc3ccccn23)cc1S(=O)(=O)N1CCOCC1	none
COc1cc(NC(=O)Cn2c(=O)n(-c3ccc(CC(=O)NCc4ccco4)cc3)c(=O)c3ccccc32)cc(OC)c1	none
COc1ccccc1Cc1nnc(C2(C)CCOCC2)o1	none
Cc1cc(C)cc(-n2cnc3cc(C(=O)NCCC4=CCCCC4)ccc32)c1	USP28 inh 63
COc1ccc(-c2cnc3nc(NCCO)nc(N)c3n2)cc1	none
c1ccc(CNc2nnc(-c3nc(C4CC4)no3)c3ccccc23)cc1	none (no result: USP28 inh, USP30 inh)
Cc1ccccc1Cn1cc(S(=O)(=O)N2CCCCCC2)ccc1=O	USP30 inh 37.1
Cc1cc(C)n(CC2CCCCN2C(=O)CCc2nccs2)n1 (stereo unspecified)	none
O=C(Cn1c(=O)n(CCCC(=O)N2CC=C(c3ccccc3)CC2)c(=O)c2ccccc21)NCCC1=CCCCC1	USP17 inh 52
O=C(Nc1ccccc1F)C1=NOC2(CCNCC2)C1	USP17 inh 34, USP28 inh 39, USP30 inh 34
CCN1CCN(c2cc(C)c3cc(NC(=O)c4cncc(Br)c4)ccc3n2)CC1	none
Cc1cc(C2CCCN2C(=O)Nc2ccc(C)c(Cl)c2)on1 (stereo unspecified)	none (no result: USP17 inh)
O=C(c1ccc2c(c1)OCO2)N1CCN(c2ccccn2)CC1	none
O=C(c1cn(Cc2ccccc2)nc1-c1cccnc1)N1CCCc2ccccc21	none
Cc1ccccc1OCc1nc2c3cnn(C)c3ncn2n1	USP30 inh 35
O=C(NC1CCCCC1)C1CCCN(S(=O)(=O)c2cccnc2)C1 (stereo unspecified)	none
Cc1ccc(-n2ncc3c2ncn2c(C)nnc32)cc1C	USP30 inh 45.0
CCc1cccc(NC(=O)c2cn(CC)c3nc(C)ccc3c2=O)c1	none
CN1[C@@H](CCC(=O)N2CCC(O)CC2)CNC(=O)[C@@H]2[C@H]1CCN2Cc1ccc(O)cc1	USP8 block 66, USP28 inh 43, USP30 inh 55
COc1ccc(-c2oc3ccc(Br)cc3c(=O)c2C)cc1[N+](=O)[O-]	none
COC(=O)c1ccccc1NC(=O)Cn1c(=O)n(CCCC(=O)NCc2ccco2)c(=O)c2ccccc21	USP17 inh 75.7, USP10 inh 54.1, USP8 block 58.5, USP28 inh 58.5, USP30 inh 79.8
CCN(CC)CCN1CCN(c2ccc3c(c2)OCO3)C1=O	none
COc1ccc(CN2CCCC23CCCN(C(=O)CCc2cccnc2)C3)cc1F (stereo unspecified)	USP17 inh 41.5, USP28 inh 92.6, USP30 inh 96.3
O=C(/C=C/c1ccc(Cl)cc1)N1CCc2ccccc2C1	none (no result: USP17 inh)
O=C1COc2ccc(NC(=O)N3CCN(c4ncc(C(F)(F)F)cc4Cl)CC3)cc2N1	none
O=C(CCc1cccnc1)N1CCCC2(CCCN2Cc2ccc(Cl)cc2)C1 (stereo unspecified)	none
